Experimental findings from the supplement of paper PMC10042075 are described below.

“And” between values parts separate entries of the source, which are not always exact repeats. Equal entries are not always repeated. Structures can show the parent of a compound that is named as a salt.

The assay relates to LASCPC-01. In words: cell viability relative to DMSO control (fraction); higher = less growth inhibition (more viable cells). Conditions: 2 µM; 72 h. The procedure, abridged:
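Cell viability was taken as CellTiter-Glo luminescence from compound-treated wells divided by that from solvent-treated wells. The cells were LASCPC-01 human prostate cancer cells grown in modified HITES medium with 5% fetal bovine serum at 37°C and 5% CO2. They were plated in 384-well format and treated in triplicate with each compound at 2 μM for 72 hours.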
Take `Fc1ccc2c(CCNCc3cccc(OCC(F)(F)C(F)F)c3)c[nH]c2c1` [idalopirdine]: the cell viability worked out at 0.923. For the compound `COc1cc(/C=C/C(=O)O)ccc1O` [Sodium ferulic], the cell viability stood at 0.909.

`CN1[C@@H]2CC[C@H]1C[C@@H](OC(=O)c1c[nH]c3ccccc13)C2` [Tropisetron]: the cell viability came out at 1.01. `CN1CCC[C@@H]1Cc1c[nH]c2ccc(CCS(=O)(=O)c3ccccc3)cc12` [Eletriptan hydrobromide] had a cell viability of 1.21. `Fc1ccc([C@@H]2CCNC[C@H]2COc2ccc3c(c2)OCO3)cc1` [Paroxetine hydrochloride hemihydrate (MW = 374.83)] showed a cell viability of 1.09.

`COc1ccccc1N1CCN(CCN2C(=O)CC3(CCCC3)CC2=O)CC1` [BMY 7378 dihydrochloride] had a cell viability of 1.07. Consider `N#Cc1cc(CN2CCC(Nc3ncnc4sc(Cl)cc34)CC2)ccc1F`, for which the cell viability came out at 0.875.

The compound `Cn1c(=O)cnn(CCCCN2CCN(c3ncccn3)CC2)c1=O` [Eptapirone] gave a cell viability of 0.947. Next, `CC(C)COc1ccc(CNC(=O)N(Cc2ccc(F)cc2)C2CCN(C)CC2)cc1` [Pimavanserin tartrate]: 0.514; `Fc1ccc([C@@H]2CCNC[C@H]2COc2ccc3c(c2)OCO3)cc1` [Paroxetine HCl]: 1.02; `COc1ccccc1N1CCN(CCN(C(=O)C2CCCCC2)c2ccccn2)CC1`: 0.987 and 1.03. For the compound `O=C(O)Cc1c[nH]c2ccc(O)cc12` [5-Hydroxyindolacetic acid], the cell viability was 0.928. Consider `O=C1[C@@H]2[C@H]3CC[C@H](C3)[C@@H]2C(=O)N1CCCCN1CCN(c2ncccn2)CC1` [Tandospirone citrate], for which the cell viability was 0.477.

Regarding `CN1CC2c3ccccc3Oc3ccc(Cl)cc3C2C1` (centres undefined) [Asenapine Maleate], the cell viability amounted to 1.1. The same measure for `O=C1NCCN1CCN1CCC(c2cn(-c3ccc(F)cc3)c3ccc(Cl)cc23)CC1` [Sertindole]: 0.499; for `COc1cc(N)c(Cl)cc1C(=O)NC1CCN(CCCOc2ccc(F)cc2)CC1OC` (centres undefined) [Cisapride]: 0.803. Next, `CN(C)CC[C@@H](c1ccc(Cl)cc1)c1ccccn1` [Dexchlorpheniramine Maleate]: 0.891; `CSc1ccc2c(c1)C(N1CCN(C)CC1)Cc1ccccc1S2` (centres undefined) [Methiothepin mesylate]: 1.03. Consider `O=C(O[C@@H]1C[C@@H]2C[C@H]3C[C@H](C1)N2CC3=O)c1c[nH]c2ccccc12` [Dolasetron], for which the cell viability turned out to be 1.15. `Cn1ccc2cc(NC(=O)Nc3cccnc3)ccc21` had a cell viability of 1.03. The same measure for `Nc1ccc2c(C(F)(F)F)cc(=O)oc2c1` [7-Amino-4-(trifluoromethyl)coumarin]: 0.894. For the compound `CN1CCc2c(c3ccccc3n2Cc2ccccc2)C1` [Mebhydrolin napadisylate], the cell viability amounted to 1.03. Next, `O=c1ccc2ccc(OCCCCN3CCN(c4cccc5sccc45)CC3)cc2[nH]1` [Brexpiprazole]: 1.01. The compound `CN(C)[C@@H](CCOc1cccc2ccccc12)c1ccccc1` [Dapoxetine HCl] gave a cell viability of 1.03. For the compound `COc1ccccc1N1CCN(CCCNc2cc(=O)n(C)c(=O)n2C)CC1` [Urapidil], the cell viability came out at 1.18. `CN(C)CCCN1c2ccccc2CCc2ccccc21` [Imipramine hydrochloride]: the cell viability stood at 1.13.

With `CN1[C@@H]2CC[C@H]1CC(OC(=O)c1c[nH]c3ccccc13)C2` (some centres undefined) [3-Tropanyl-indole-3-carboxylate hydrochloride], the cell viability is 1.04. The same measure for `CNCCC(Oc1ccc(C(F)(F)F)cc1)c1ccccc1` (centres undefined) [Fluoxetine hydrochloride]: 0.686; for `CC1(C)C(=O)N(CCN2CCC(C(=O)c3ccc(F)cc3)CC2)c2ccccc21`: 0.991.
